# How the values were obtained:
# [1] = molecular target: Leukocyte tyrosine kinase receptor (Homo sapiens) (UniProt P29376); details: at 1 µM;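 further: each value is the mean inhibition of LTK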
# [2] = molecular target: Tyrosine-protein kinase Lyn (Homo sapiens) (UniProt P07948); details: at 0.1 µM
# [3] = molecular target: Tyrosine-protein kinase Lyn (Homo sapiens) (UniProt P07948); details: at 1 µM
# [4] = molecular target: Tyrosine-protein kinase Lyn (Homo sapiens) (UniProt P07948); details: at 0.1 µM; remark: listed apart in the source
# [5] = molecular target: Tyrosine-protein kinase Lyn (Homo sapiens) (UniProt P07948); details: at 1 µM; remark: listed apart in the source
# [6] = molecular target: T1, Tyrosine-protein kinase Mer (Homo sapiens) (UniProt Q12866); details: at 0.1 µM
# T1 sequence (whole entry): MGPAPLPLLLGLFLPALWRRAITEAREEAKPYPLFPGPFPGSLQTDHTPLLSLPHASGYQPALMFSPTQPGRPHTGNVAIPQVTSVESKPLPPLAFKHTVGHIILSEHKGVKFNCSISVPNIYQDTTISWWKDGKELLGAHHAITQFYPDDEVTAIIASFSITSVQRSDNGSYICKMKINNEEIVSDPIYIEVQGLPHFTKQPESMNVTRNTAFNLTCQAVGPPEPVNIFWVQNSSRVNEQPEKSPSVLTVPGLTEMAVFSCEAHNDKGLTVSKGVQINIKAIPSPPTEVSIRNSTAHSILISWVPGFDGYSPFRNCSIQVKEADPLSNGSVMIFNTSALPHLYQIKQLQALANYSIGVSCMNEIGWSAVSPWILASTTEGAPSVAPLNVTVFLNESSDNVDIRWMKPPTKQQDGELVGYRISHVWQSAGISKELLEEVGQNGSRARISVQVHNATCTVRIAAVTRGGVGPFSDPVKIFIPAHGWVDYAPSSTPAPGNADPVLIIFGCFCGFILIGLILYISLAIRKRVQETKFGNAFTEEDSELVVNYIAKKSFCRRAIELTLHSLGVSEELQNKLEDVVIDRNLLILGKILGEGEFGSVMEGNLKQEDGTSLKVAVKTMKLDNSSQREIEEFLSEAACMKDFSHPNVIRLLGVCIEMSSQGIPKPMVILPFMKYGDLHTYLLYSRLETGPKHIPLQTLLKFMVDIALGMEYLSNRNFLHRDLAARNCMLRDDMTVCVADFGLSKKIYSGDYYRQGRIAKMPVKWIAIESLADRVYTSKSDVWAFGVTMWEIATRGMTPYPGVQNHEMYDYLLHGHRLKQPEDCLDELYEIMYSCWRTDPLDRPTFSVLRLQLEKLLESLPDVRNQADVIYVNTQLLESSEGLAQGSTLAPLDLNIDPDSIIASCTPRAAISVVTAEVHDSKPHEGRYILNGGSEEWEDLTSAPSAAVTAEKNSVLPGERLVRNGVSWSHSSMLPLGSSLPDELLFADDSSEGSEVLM
# [7] = molecular target: T1, Tyrosine-protein kinase Mer (Homo sapiens); details: at 1 µM
# [8] = molecular target: Hepatocyte growth factor receptor (Homo sapiens) (UniProt P08581); details: at 0.1 µM
# [9] = molecular target: Hepatocyte growth factor receptor (Homo sapiens) (UniProt P08581); details: at 1 µM
# [10] = molecular target: T2, Muscle, skeletal receptor tyrosine-protein kinase (Homo sapiens) (UniProt O15146); details: at 0.1 µM;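 further: values are mean inhibition of MuSK from the GSK PKIS kinase screening panel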
# T2 sequence (whole entry): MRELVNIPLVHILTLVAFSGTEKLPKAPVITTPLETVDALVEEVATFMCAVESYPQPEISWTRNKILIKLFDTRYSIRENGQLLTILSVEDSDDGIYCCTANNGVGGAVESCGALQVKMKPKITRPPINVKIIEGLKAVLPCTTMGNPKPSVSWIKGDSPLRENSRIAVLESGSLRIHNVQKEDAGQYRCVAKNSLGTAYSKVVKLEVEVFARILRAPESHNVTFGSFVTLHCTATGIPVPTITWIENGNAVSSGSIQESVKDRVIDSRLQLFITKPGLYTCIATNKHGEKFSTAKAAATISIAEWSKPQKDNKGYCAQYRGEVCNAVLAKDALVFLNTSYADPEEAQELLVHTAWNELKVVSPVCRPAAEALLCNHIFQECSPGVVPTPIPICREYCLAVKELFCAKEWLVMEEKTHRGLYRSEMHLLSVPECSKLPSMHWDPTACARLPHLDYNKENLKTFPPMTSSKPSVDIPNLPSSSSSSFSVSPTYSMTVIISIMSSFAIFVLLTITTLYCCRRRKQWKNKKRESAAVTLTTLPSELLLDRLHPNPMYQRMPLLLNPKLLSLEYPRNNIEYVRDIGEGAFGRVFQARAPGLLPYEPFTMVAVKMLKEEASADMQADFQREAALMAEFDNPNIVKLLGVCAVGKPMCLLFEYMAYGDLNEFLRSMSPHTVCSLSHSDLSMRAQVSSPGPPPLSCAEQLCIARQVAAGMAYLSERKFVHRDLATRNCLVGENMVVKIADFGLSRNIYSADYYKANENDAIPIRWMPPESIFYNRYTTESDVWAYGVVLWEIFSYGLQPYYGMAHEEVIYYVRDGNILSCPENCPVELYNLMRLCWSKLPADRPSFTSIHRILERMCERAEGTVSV
# Sequence of Leukocyte tyrosine kinase receptor (Homo sapiens) (P29376 whole entry): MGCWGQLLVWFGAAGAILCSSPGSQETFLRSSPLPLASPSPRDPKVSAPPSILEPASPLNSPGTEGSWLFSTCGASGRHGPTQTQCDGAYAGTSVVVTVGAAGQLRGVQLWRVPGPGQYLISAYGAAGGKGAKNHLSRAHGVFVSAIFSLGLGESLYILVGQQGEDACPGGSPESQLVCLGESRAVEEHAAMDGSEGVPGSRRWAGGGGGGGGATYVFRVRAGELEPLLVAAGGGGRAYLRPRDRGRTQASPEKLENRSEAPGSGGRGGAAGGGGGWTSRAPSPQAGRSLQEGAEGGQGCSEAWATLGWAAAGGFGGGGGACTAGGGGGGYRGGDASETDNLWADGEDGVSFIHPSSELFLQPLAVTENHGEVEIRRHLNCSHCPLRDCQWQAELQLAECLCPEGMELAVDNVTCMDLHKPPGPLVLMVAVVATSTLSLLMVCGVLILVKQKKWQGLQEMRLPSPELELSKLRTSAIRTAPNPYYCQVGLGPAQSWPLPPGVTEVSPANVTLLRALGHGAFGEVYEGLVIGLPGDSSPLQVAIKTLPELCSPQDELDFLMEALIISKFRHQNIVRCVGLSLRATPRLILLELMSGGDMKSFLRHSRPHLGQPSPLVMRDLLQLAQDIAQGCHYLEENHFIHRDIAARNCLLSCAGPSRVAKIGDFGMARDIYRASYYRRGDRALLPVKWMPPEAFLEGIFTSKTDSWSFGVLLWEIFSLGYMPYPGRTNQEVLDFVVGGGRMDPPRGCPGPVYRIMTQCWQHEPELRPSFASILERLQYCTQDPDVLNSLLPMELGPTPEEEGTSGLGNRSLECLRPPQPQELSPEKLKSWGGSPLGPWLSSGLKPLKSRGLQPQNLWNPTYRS
# Sequence of Hepatocyte growth factor receptor (Homo sapiens) (P08581 whole entry): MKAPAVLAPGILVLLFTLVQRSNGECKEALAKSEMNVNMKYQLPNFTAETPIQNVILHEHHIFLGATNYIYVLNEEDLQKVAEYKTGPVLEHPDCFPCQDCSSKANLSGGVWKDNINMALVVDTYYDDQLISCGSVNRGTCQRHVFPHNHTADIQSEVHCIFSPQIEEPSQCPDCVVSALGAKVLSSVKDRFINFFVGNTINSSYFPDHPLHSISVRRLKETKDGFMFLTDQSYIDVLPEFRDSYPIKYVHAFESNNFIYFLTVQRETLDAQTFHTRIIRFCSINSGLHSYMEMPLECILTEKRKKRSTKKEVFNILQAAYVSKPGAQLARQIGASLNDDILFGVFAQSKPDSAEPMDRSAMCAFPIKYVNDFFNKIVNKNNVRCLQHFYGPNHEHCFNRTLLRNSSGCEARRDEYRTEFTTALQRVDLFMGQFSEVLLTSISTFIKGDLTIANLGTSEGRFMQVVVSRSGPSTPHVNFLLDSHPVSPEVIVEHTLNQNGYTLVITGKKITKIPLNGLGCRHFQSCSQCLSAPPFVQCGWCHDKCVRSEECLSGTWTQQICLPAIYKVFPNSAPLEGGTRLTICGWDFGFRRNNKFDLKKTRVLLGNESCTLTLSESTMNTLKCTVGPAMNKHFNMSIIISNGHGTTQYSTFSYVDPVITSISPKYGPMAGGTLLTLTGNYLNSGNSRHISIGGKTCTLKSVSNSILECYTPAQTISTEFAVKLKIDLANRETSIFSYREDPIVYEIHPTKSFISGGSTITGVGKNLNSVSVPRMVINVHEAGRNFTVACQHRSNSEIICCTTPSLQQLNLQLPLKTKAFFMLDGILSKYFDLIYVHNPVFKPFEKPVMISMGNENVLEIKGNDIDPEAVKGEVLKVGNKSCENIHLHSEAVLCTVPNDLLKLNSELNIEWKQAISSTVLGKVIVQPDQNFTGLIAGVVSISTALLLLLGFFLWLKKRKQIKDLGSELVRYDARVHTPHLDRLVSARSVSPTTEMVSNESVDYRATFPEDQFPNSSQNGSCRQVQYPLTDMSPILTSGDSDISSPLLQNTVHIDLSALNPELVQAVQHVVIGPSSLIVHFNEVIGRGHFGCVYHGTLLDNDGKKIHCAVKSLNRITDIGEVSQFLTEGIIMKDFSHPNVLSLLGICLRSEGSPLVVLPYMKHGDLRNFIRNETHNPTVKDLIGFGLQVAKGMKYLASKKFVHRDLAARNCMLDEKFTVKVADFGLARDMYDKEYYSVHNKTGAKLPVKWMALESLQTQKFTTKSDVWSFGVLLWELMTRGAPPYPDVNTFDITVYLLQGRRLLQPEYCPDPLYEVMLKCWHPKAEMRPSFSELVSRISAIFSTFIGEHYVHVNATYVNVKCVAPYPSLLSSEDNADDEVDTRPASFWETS
# Sequence of Tyrosine-protein kinase Lyn (Homo sapiens) (P07948 2-512 limits assumed): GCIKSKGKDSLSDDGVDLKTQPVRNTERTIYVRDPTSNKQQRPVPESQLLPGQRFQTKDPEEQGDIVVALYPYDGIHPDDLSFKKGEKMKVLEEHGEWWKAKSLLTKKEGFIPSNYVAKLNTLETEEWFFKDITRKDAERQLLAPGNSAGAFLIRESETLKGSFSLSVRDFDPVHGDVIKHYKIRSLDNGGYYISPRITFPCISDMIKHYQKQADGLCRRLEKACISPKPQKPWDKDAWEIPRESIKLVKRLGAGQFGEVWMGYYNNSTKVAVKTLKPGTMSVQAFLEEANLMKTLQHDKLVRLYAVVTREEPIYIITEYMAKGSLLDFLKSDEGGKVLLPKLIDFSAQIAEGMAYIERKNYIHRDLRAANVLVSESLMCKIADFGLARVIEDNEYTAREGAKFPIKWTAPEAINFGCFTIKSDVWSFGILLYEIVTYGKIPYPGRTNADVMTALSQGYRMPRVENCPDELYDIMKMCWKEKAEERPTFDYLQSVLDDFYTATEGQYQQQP
Structure (SMILES),inhibition [1] [%],inhibition [2] [%],inhibition [3] [%],inhibition [4] [%],inhibition [5] [%],inhibition [6] [%],inhibition [7] [%],inhibition [8] [%],inhibition [9] [%],inhibition [10] [%]
Nc1nccc(-c2c(-c3ccc(F)cc3)ncn2C2CCC(O)CC2)n1 (stereo not given),0.8,3.13,23.6,1.4,18,1.22,7.13,0.14,3.65,0.79
COc1cc2ncn(-c3cc(OCc4ccccc4C(F)(F)F)c(C(C)=O)s3)c2cc1OC,3.33,3.36,6.9,4.22,6.9,-0.14,4.1,1.74,13.5,2.48
COc1ccc2cc(-c3c(-c4ccncc4)nc(-c4ccc(S(C)(=O)=O)cc4C)n3C)ccc2c1,5.96,6.65,22.3,3.79,16.7,2.19,9.48,2.55,4.21,3.24
NC(=O)Cc1ccccc1Oc1nccc(-c2c(-c3ccc(F)cc3)ncn2C2CCNCC2)n1,2.41,2.61,3.78,1.91,1.88,0.54,3.34,2.67,3.24,2.87
CS(=O)(=O)CCNCc1cc(-c2cc3c(Nc4ccc(OCc5cccc(F)c5)c(Cl)c4)ncnc3s2)cs1,6.25,5.45,6.19,2.93,6.07,4.4,8.06,7.8,6.72,2.43
O=C1Nc2ccc(I)cc2C1=Cc1cc(Br)c(O)c(Br)c1,9.99,4.2,7.49,2.6,4.55,2.32,2.36,1.23,4.15,1.59
Fc1ccc(-c2c(-c3ccncc3)nc3n2CCS3)cc1,1.53,2.47,6.12,1.33,3.93,1.44,1.51,3.45,0.39,4.78
Fc1ccc(-c2ncn(C3CCNCC3)c2-c2ccnc(Oc3ccc(Oc4ccccc4)cc3)n2)cc1,4.33,3.46,5.25,1.56,2.92,1.43,10.6,9.38,0.02,2.43
O=C(Nc1ccc(Oc2ccc3[nH]c(NC(=O)c4ccccc4)nc3c2)cc1)Nc1cc(C(F)(F)F)ccc1F,3.76,5.73,27.5,3.48,23.4,1.3,3.74,4.39,19.2,13.9
COc1cc2ncn(-c3cc(OCCc4ccccc4)c(C(N)=O)s3)c2cc1OC,1.98,1.83,9.45,0.79,7.19,2.54,6.75,1.96,5.5,2.9
Clc1ccc(CNc2nccc(-c3cnn4ncccc34)n2)cc1,0.38,3.2,5.62,1.68,3.11,-0.52,0.99,2.02,7.73,3.18
COc1cc(N2CCN(C(C)C)CC2)ccc1Nc1nc(Nc2ccc(F)cc2C(=O)NC[C@@H](O)CO)c2cc[nH]c2n1,88.7,4.36,9.54,2.42,7,0.94,3.95,-1.77,3.3,1.43
CCc1cccc(CC)c1/C=C/c1cncc(C(=O)NC)c1,0.4,3.99,5.8,1.75,4.91,-0.22,4.08,-0.26,1.69,3.82
O=C1NC(=O)C(c2cccc(Cl)c2)=C1Nc1ccc(Cl)c(C(=O)O)c1,2.96,3.89,4.02,2.44,3.42,1.12,-0.64,1.38,3.65,2.04
O=C(Nc1n[nH]c2cc(-c3cc(F)ccc3F)ccc12)C1CC1,2.7,5.22,5.51,3.27,2.53,0.82,2.71,6.12,4.36,3.35
Fc1ccc(-c2ncn(C3CCNCC3)c2-c2ccnc(Oc3ccc(F)c(F)c3)n2)cc1,2.29,3.84,3.75,2.34,2.48,1.13,1.39,7.87,4.17,2.92
COc1cc(Nc2ncc3c(C)nc(-c4cccc(Oc5ccccc5)c4)n3n2)cc(OC)c1OC,3.54,3.39,4.7,1.89,3.75,1.36,1.57,1.11,-0.18,1.49
NC(=O)c1cc(-c2ccncc2)cc(-c2ccccc2)c1N,6.16,11.7,48.8,10,43,1.28,3.16,0.99,3.43,2.46
CNC(=O)c1cncc(/C=C/c2c(C)cccc2C)c1,-0.39,22.1,72.4,17.6,67.8,-0.47,3.56,-0.92,1.41,3.8
CN1CCN(CCCNc2nc3ccc(Oc4ccc(NC(=O)Nc5cc(C(F)(F)F)ccc5F)cc4)cc3[nH]2)CC1,-0.03,1.76,13.2,0.61,9.37,2.04,6.67,5.66,8.95,15

# From ChEMBL document CHEMBL1961873, “Compounds: GSK PKIS; Assays: Nanosyn kinase panel” (2012)
